# Many of the other results were omitted from the sample, so hits are more common in it than they were.
# Cruzain Triton – inhibitors of Trypanosoma cruzi cruzain with detergent | Potency, µM, hits mostly inhibitors | AID 1478 | purified cruzain, Z-FR-AMC fluorescence, 0.01% Triton | P25779 | 200,000 tested, 0.43% active; also: nearly all actives have a fitted effect of over 40% in size
# Target sequence (P25779 123-467 limits assumed): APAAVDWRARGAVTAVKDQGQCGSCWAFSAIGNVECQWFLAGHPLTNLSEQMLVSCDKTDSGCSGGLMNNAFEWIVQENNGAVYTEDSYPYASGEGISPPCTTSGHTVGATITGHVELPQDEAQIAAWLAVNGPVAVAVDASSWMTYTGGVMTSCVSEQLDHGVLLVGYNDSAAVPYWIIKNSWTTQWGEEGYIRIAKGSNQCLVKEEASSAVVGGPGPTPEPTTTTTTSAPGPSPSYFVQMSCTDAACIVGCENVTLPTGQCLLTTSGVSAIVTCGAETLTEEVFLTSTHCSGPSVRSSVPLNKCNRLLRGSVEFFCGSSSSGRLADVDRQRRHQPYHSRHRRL
#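 Detergent-containing arm of a paired screen for aggregation-based inhibition: 0.01% Triton X-100 present. Cruzain at 1.5 nM cleaved 2 uM Z-FR-AMC at pH 5.5 with 5 mM DTT; AMC fluorescence gain over 60 s measured activity.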
# Cruzain noTriton – inhibitors of Trypanosoma cruzi cruzain without detergent; 200,000 tested, 2.3% active; Potency, µM, hits mostly inhibitors; P25779; purified cruzain, Z-FR-AMC fluorescence, no detergent; also: nearly all actives have a fitted effect of over 40% in size
#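 Detergent-free condition (0.00005% Triton X-100) in acetate buffer pH 5.5 with DTT. 1.5 nM enzyme and compound were pre-mixed 15 min, then 2 uM Z-FR-AMC substrate added; reaction progress from fluorescence change between first and third reads (60 s).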
# FBPA Giardia inh – blocks Giardia fructose-bisphosphate aldolase activity. A8B2U2. Potency, µM (titrated, usually from 59.6 µM), hits mostly inhibitors. AID 2451. 290,000 tested, 0.71% active. purified Giardia FBPA; also: nearly all actives have a fitted effect of over 55% in size
# Target sequence (A8B2U2 whole entry, looked up): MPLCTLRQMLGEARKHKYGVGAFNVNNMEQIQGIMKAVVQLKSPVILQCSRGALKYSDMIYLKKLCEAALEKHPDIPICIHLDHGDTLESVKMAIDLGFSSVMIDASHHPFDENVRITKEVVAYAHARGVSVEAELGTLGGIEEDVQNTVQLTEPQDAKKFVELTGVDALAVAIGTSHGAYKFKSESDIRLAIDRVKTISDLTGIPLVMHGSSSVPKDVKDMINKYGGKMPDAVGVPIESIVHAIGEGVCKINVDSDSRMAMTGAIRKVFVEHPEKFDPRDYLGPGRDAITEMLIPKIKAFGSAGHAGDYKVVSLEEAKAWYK
#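 Giardia FBPA (40 nM reagent) was preincubated 10 min at RT with compound (up to 57.5 uM final), then substrate plus GAPDH/TPI/NAD/arsenate coupling system with diaphorase/resazurin was added; resorufin fluorescence (525/598 nm) was read after 20 min.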
# Hits are given with their value; . = inactive; ? = inconclusive; / = no result shown; [ ] = remark or other dose. Calls follow the shape of the dose curve; as a rule, active = well fitted curve in the direction sought with a large enough effect; inconclusive = small, poorly fitted or top-dose-only effect, or another doubt; inactive = no such curve, though single readings can be large; an effect the other way counts as inactive or inconclusive.
SMILES,Cruzain Triton,Cruzain noTriton,FBPA Giardia inh
CCOC(=O)/C=c1\s/c(=C\c2ccc(-c3ccccc3)cc2)c(=O)n1CC(=O)NCc1ccc2c(c1)OCO2,.,2.51µM,.
C[C@@H](c1ccccc1)N1C(=O)[C@H]2[C@H]3[C@H](O)[C@H](O)C/C(=N/NC(=O)OCc4ccccc4)[C@H]3CC[C@@H]2C1=O,/,/,.[12.9 µM]
CCCCCS(=O)(=O)CCCCCCCCCCn1c(-c2ccc(O)cc2)c(C)c2cc(O)ccc21,.,?,.
CCC(=O)CC(c1ccccc1)c1c(O)c2ccccc2sc1=O (stereo not given),.,.,.
COc1ccc(CNc2ccnc(-c3ccccc3Cl)n2)c(OC)c1,.,.,.
Cc1cccc(C)c1NC(=O)CS(=O)(=O)c1nc(-c2ccc(Cl)cc2)cn1-c1ccccc1,?,.,/
CN1CCN(Cc2nc3cccc4c3c([n+]2[O-])-c2ccccc2-4)CC1,.,.,/
ClC(Cl)C(Cl)Cl,.,.,/
COc1ccc(Br)c(/C=N/NC(=O)COc2ccc(-c3ccccc3)cc2)c1,.,20µM,.
CC1CCN(S(=O)(=O)c2ccc3c(c2)N(CC(=O)N(C)Cc2ccccc2)C(=O)CO3)CC1,.,?,/
Clc1nc2ccccc2nc1Cl,.,.,/
COc1cccc(/C=N/NC(=O)c2ccc(CN3c4cccc5cccc(c45)S3(=O)=O)cc2)c1,.,20µM,.
Cc1cc(C)nc(SCc2cc(=O)c(OC(=O)c3ccco3)co2)n1,25µM,?,.
Cc1ccc(-c2cc(C3C4C=CCC(C)C4C(=O)N3Cc3ccccc3)ccc2F)cc1 (stereo not given),/,/,.
CCCCc1ccc(C(=O)O)nc1,.,.,16µM
CC(=O)Nc1ccc(S(=O)(=O)NC2=C(N3CCN(Cc4ccccc4)CC3)C(=O)c3ccccc3C2=O)cc1,.,.,?
COc1ccc(-c2c/c(=N\c3nc(-c4ccccc4)c(C)s3)c3ccccc3o2)cc1O,.,10µM,.
CCOC(=O)c1c(NC(=O)C2CCCN(S(=O)(=O)c3ccc(C)cc3)C2)sc2c1CCCC2 (stereo not given),.,16µM,.
CCC(=O)Nc1sc2c(c1C#N)CCC2,/,/,.
Cc1cc(-c2csc(NC(=O)c3ccc(=O)[nH]c3)n2)c(C)n1Cc1ccccc1,/,/,.
CCc1ccc(-n2nc3cc(C)c(NC(=O)c4cc(Cl)ccc4OC)cc3n2)cc1,.,.,/
COc1ccc(C(C)NC(=O)c2ccccc2)cc1 (stereo not given),.,.,.
COC(=O)c1ccc(NC(=O)c2cc(-c3ccccn3)nc3ccccc23)cc1,/,/,.
O[C@@H](c1cc(-c2ccccc2)nc2c1ccc1ccccc12)C1CCCCN1 (stereo not given in full),.,.,/
COc1ccc(OC)c(-c2nnc3n2N=C(c2c(OC)cccc2OC)CS3)c1,/,/,.
SMILES,Cruzain Triton,Cruzain noTriton,FBPA Giardia inh
Cc1nn(Cc2ccc(Cl)c(Cl)c2)c(C)c1NC(=O)c1sc2ccccc2c1Cl,.,15.8µM,.
CCC1CN(C(=O)Nc2cccc3c2CCCC3)c2cc(C)ccc2O1 (stereo not given),.,.,/
O=C(O)CNC(=O)c1ccccc1O,.,.,/
C=CC1=C(C(=O)O)N2C(=O)C(NC(=O)/C(=N\O)c3csc(N)n3)C2SC1 (stereo not given),.,.,?
O=C1c2ccccc2C(=O)N1c1ccc(Cl)cc1,?,.,.
Cc1nn(-c2ccccc2)c(N2CCCC2)c1/C=N/NC(=O)c1cc(-c2ccccn2)nc2ccccc12,.,.,.
COc1ccc(C(=O)Nc2nc(-c3nnn(-c4ccc(F)cc4F)c3C)ns2)cc1,.,.,/
CCOC(=O)c1sc(Nc2nc3cc4c(cc3s2)OCO4)cc1C,.,25.1µM,.
Cc1ccc(-c2noc(CNC(=O)c3ccc(Br)o3)n2)cc1,.,.,/
COc1ccc(C(=O)COC(=O)c2ccc(NC(=O)c3ccccc3)cc2)cc1,.,13µM,.
CC(CNC(=O)CCc1cn(Cc2ccccc2Cl)c2ccccc12)c1ccccc1 (stereo not given),.,.,/
COc1ccc(N2CCC(CNS(=O)(=O)c3cccc(C(F)(F)F)c3)C2)cc1 (stereo not given),.,25µM,?
COc1cc(NC(=O)N2CCC3(CC2)Nc2cc(F)ccc2-n2cccc23)cc(OC)c1OC,.,?,/
C[C@H](N)Cc1c[nH]c2ccc(O)cc12,.,.,.
Cc1cc(NC(=O)CSc2nc(-c3ccco3)cc(C(F)(F)F)n2)no1,.,20µM,.
CCN(CC)C(=O)C1=C(C)Nc2nc3ccccc3n2C1c1ccc(Cl)cc1 (stereo not given),.,.,/
CC1(C)[C@H](C(=O)O[C@H](C#N)c2cccc(Oc3ccccc3)c2)[C@@H]1C=C(Br)Br,/,/,.
O=C(O)C(C(=O)O)P(=S)(S)c1ccccc1 (stereo not given),.,.,/
Oc1c(C(c2ccccc2Cl)N2CCN(Cc3ccccc3)CC2)sc2nc(-c3ccco3)nn12 (stereo not given),.,?,/
C[C@@H]1CC[C@H]2[C@H](C)[C@H]3CC[C@H]4C5[C@@H](O)CC6=CC(=O)CC[C@]6(C)[C@H]5C[C@H]4C3C(=O)N2C1 (stereo not given in full),.,.,.
O=c1[nH][nH]c2c(N=Cc3ccccc3O)ccc(F)c12,/,/,6.3µM
CCN(CC)C(=O)c1cc([N+](=O)[O-])cc2c1-c1ccc([N+](=O)[O-])cc1C2=C(C#N)C#N,/,/,7.1µM
O=C(Nc1ccc2c(c1)OCO2)C1CCCCC1,/,/,.
Cc1ccc2[nH]c(=O)c(CN(Cc3ccc4c(c3)OCO4)Cc3nnnn3Cc3ccco3)cc2c1,.,.,.
Cc1nn2c(N)c(C#N)cnc2c1-c1ccccc1,.,.,.
SMILES,Cruzain Triton,Cruzain noTriton,FBPA Giardia inh
O=C(Nc1ccc(F)cc1)c1ccc(COc2ccccc2)cc1,.,13µM,.
CN1CCN(c2ncc3nc(-c4cc(F)cc(F)c4)c(=O)n(C4CC4)c3n2)CC1,.,?,.
COc1ccc(NC(=O)CCC(=O)c2ccc(-c3ccccc3)cc2)cc1,.,25µM,.
CC(C)CCN1C(=O)c2ccccc2CC1(C)C(=O)NC1CCC(C)CC1 (stereo not given),.,.,/
O=[N+]([O-])c1ccc(Nc2nc(N/N=C\c3ccc4c(c3)OCO4)nc(N3CCCCC3)n2)cc1,.,7.94µM,.
O=S(=O)(Nc1ncnc2sc3c(c12)CCC3)c1ccc2ccccc2c1,.,31.6µM,?
COc1ccccc1N1CCN(CCCNC(=O)c2cnn(-c3cccc(Cl)c3)c2C2CCN(C(=O)OC(C)(C)C)CC2)CC1,.,.,/
